Reference: the supplement of paper PMC9694430

Assays:
Test in all cases: thermal shift delta Tm vs DMSO control; higher = stronger stabilization (binding)
Details in all cases: 12.5 µM; protein concentration 2 µM
[1] = system: LOC_OS01G01410-cb001
Summary of the method: (§1)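 Compounds dissolved in DMSO were added to purified rice kinase domain constructs, which had been expressed in E. coli, for differential scanning fluorimetry. Each well held 19.5 μl of 2 μM kinase in 100 mM potassium phosphate pH 7.5, 150 mM NaCl, 10% glycerol and 5 × SYPRO Orange. Fluorescence was followed from 25°C to 95°C at a rate of 0.05°C/s. Shifts in Boltzmann-fitted melting temperature are triplicate means relative to DMSO-only protein.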

[2] = system: LOC_OS01G02750-cb003
Summary of the method: as §1

[3] = system: LOC_OS01G10900-cb004
Summary of the method: as §1

[4] = system: LOC_OS01G13800-cb001
Summary of the method: as §1

[5] = system: LOC_OS01G14860-cb001
Summary of the method: as §1

[6] = system: LOC_OS01G21960-cb002
Summary of the method: as §1

[7] = system: LOC_OS01G39600-cb002
Summary of the method: as §1

[8] = system: LOC_OS01G48390-cb002
Summary of the method: as §1

[9] = system: LOC_OS01G51400-cb002
Summary of the method: as §1

[10] = system: T1, LOC_OS01G52050-cb004
T1 sequence (whole entry): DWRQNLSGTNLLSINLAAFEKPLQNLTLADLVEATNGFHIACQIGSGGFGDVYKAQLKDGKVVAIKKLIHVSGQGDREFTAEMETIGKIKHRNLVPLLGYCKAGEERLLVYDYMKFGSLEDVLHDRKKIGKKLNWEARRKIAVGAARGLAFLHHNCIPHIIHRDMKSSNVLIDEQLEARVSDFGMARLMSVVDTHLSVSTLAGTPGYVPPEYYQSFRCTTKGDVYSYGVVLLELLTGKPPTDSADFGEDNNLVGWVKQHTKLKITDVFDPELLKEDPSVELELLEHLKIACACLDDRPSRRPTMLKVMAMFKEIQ
Summary of the method: as §1

[11] = system: LOC_OS01G57100-cb003
Summary of the method: as §1

[12] = system: LOC_OS01G60330-cb001
Summary of the method: as §1

[13] = system: LOC_OS01G60700-cb002
Summary of the method: as §1

[14] = system: LOC_OS01G63280-cb003
Summary of the method: as §1

[15] = system: LOC_OS01G67340-cb003
Summary of the method: as §1

[16] = system: LOC_OS01G70970-cb002
Summary of the method: as §1

[17] = system: LOC_OS02G07810-cb001
Summary of the method: as §1

[18] = system: LOC_OS02G08530-cb003
Summary of the method: as §1

[19] = system: LOC_OS02G14120-cb001
Summary of the method: as §1

[20] = system: LOC_OS02G17970-cb001
Summary of the method: as §1

Row | SMILES | thermal shift delta Tm [1] | thermal shift delta Tm [2] | thermal shift delta Tm [3] | thermal shift delta Tm [4] | thermal shift delta Tm [5] | thermal shift delta Tm [6] | thermal shift delta Tm [7] | thermal shift delta Tm [8] | thermal shift delta Tm [9] | thermal shift delta Tm [10] | thermal shift delta Tm [11] | thermal shift delta Tm [12] | thermal shift delta Tm [13] | thermal shift delta Tm [14] | thermal shift delta Tm [15] | thermal shift delta Tm [16] | thermal shift delta Tm [17] | thermal shift delta Tm [18] | thermal shift delta Tm [19] | thermal shift delta Tm [20]
1 | COc1cc2c(c(OC)c1OC)-c1c(cc3c(c1OC)OCO3)CC(C)C(C)C2 (stereo not given) [Schisandrin B (Sch B)] | 0.01 °C | -0.07 °C | 0.21 °C | -0.06 °C | 0.19 °C | 0.19 °C | -3.57 °C | 0.18 °C | 0.24 °C | -0.05 °C | 0.61 °C | 0.33 °C | 0.75 °C | 0.34 °C | -0.14 °C | 0.46 °C | 0.64 °C | 0.6 °C | 0.07 °C | 0.95 °C
2 | O=C1NC(=O)[C@@H](c2cn3c4c(cccc24)CCC3)[C@@H]1c1c[nH]c2ccccc12 [Tivantinib (ARQ 197)] | 0.55 °C | 0.06 °C | 0.15 °C | 0.17 °C | 0.16 °C | 0.75 °C | 0.54 °C | 0.43 °C | 0.27 °C | 0.75 °C | 1.7 °C | 0.74 °C | 0.02 °C | 0.24 °C | 0.37 °C | 0.39 °C | 0.91 °C | 0.76 °C | 0.16 °C | 0.24 °C
3 | COc1cc(OC)cc(N(CCNC(C)C)c2ccc3ncc(-c4cnn(C)c4)nc3c2)c1 | 0.55 °C | 1.27 °C | 0.16 °C | 0.03 °C | 0.57 °C | 0.2 °C | 1.11 °C | 2.48 °C | 0.26 °C | 2.05 °C | 1.85 °C | 0.09 °C | 0.12 °C | 0.43 °C | 0.07 °C | 0.6 °C | -0.54 °C | 0.61 °C | 2.34 °C | -0.45 °C
4 | O=c1cc(N2CCOCC2)oc2c1ccc1ccccc12 | -0.07 °C | 2.24 °C | 1.69 °C | 0.55 °C | 0.74 °C | -0.09 °C | -0.09 °C | 0.43 °C | -0.05 °C | 0.24 °C | -0.21 °C | -0.04 °C | 0.19 °C | 0.17 °C | 0.3 °C | -0.28 °C | 0.45 °C | 0.22 °C | 1.47 °C | 0.01 °C
5 | c1ccc(-c2[nH]ncc2-c2ccnc3ccccc23)nc1 | 0.44 °C | 0.87 °C | 0.58 °C | 0.69 °C | 0.36 °C | 0.76 °C | 0.33 °C | 0.11 °C | 0.03 °C | 0.61 °C | 0.37 °C | -0.07 °C | 0.62 °C | -0.05 °C | 0.51 °C | -0.04 °C | 0.95 °C | 0.29 °C | 2.26 °C | 0.56 °C
6 | CN(C)C/C=C/C(=O)Nc1cc2c(Nc3ccc(F)c(Cl)c3)ncnc2cc1O[C@H]1CCOC1 [Afatinib (BIBW2992)] | 1.12 °C | -0.19 °C | 4 °C | 0.13 °C | 2.91 °C | -0.28 °C | 1.11 °C | 2.17 °C | 0.41 °C | 0.75 °C | 0.75 °C | 0.2 °C | 1 °C | -0.22 °C | -0.42 °C | 0.44 °C | 0.56 °C | 0.76 °C | 2.04 °C | -0.15 °C
7 | C[C@H](NC(=O)/C(C#N)=C/c1cccc(Br)n1)c1ccccc1 | -1.2 °C | -2.27 °C | -0.05 °C | -0.79 °C | -1.13 °C | -0.08 °C | -1.71 °C | 0.12 °C | -1 °C | -1.36 °C | 2.09 °C | 0.03 °C | -0.53 °C | -4.67 °C | -1.18 °C | -1.46 °C | 0.51 °C | 0.47 °C | -1.36 °C | -2.09 °C
8 | CCS(=O)(=O)N1CC(CC#N)(n2cc(-c3ncnc4[nH]ccc34)cn2)C1 | 0.57 °C | 1.52 °C | 0.33 °C | 0.37 °C | 2.29 °C | 1.23 °C | 0.17 °C | 0.14 °C | 0.39 °C | 1.36 °C | 2.25 °C | 0.75 °C | 1.26 °C | 1.3 °C | 0.81 °C | 0.39 °C | 0.37 °C | 1.89 °C | 4.11 °C | 0.86 °C
9 | Cc1cc(N2CCOCC2)cc2[nH]c(-c3c(NC[C@@H](O)c4cccc(Cl)c4)cc[nH]c3=O)nc12 | 4.78 °C | 2.98 °C | -0.47 °C | 0.09 °C | 1.24 °C | 1.2 °C | 2.56 °C | 1.43 °C | 0.28 °C | 3.88 °C | 1.15 °C | 6.82 °C | -0.31 °C | 1.68 °C | 1.08 °C | 1.82 °C | 0.46 °C | 4.03 °C | 1.99 °C | 0.82 °C
10 | CNC(=O)c1cccc(-c2ccc3c(N4CCOC[C@@H]4C)nc(N4CCOC[C@@H]4C)nc3n2)c1 [Vistusertib (AZD2014)] | 0.53 °C | 0.19 °C | 0.09 °C | 0.05 °C | -0.13 °C | 0.23 °C | -0.58 °C | 0.24 °C | 0.26 °C | -0.25 °C | 0.66 °C | 0.59 °C | 0.1 °C | 0.16 °C | 0.54 °C | 0.23 °C | 0.11 °C | 1.58 °C | 0 °C | -0.08 °C
11 | N#CC[C@H](C1CCCC1)n1cc(-c2ncnc3[nH]ccc23)cn1 | 0.74 °C | 1.15 °C | 0.65 °C | -0.01 °C | 1.62 °C | 1.47 °C | 0.6 °C | 0.4 °C | -0.02 °C | 0.98 °C | 0.48 °C | 1.16 °C | 0.62 °C | 0.56 °C | 0.07 °C | 0.28 °C | 1.11 °C | 1.14 °C | 3.58 °C | 0.47 °C
12 | CCS(=O)(=O)c1cccc(-c2cc(C(=O)NC3CCN(C)CC3)c(C)c3[nH]c4ncc(C)cc4c23)c1 | 3.99 °C | 0.8 °C | 4.18 °C | -0.51 °C | 4.38 °C | 2.97 °C | 0.89 °C | 2.14 °C | 0.16 °C | 6.44 °C | 1.61 °C | 3.88 °C | 0.41 °C | -0.02 °C | 0.99 °C | 6.38 °C | 0.49 °C | 4.38 °C | 10.6 °C | 0.54 °C
